Experimental data as given in PubChem BioAssay (NCATS).
Calls of active or inactive are those of the source. No rule for the calls is given here.

test system: HIV-1 nucleocapsid protein NCp7 (binding to TG oligonucleotide); assay: HIV Nucleocapsid (AID 346); conditions: HIV-1 NC / fluorescein-TGTGTGTG probe, fluorescence polarization;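 also: potency is for inhibitors that block NC binding and lower polarization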
Procedure: NCGC Assay Overview: HIV-1 nucleocapsid protein (HIV-1 NC) is a small (6.5 kDa) basic zinc-finger protein which participates in packaging of viral genomic RNA. The spacing and metal-chelating residues (3 Cys, 1 His) of the Cys-X2-Cys-X4-His-X4-Cys Zn fingers are conserved among all known retroviruses (J. Med. Chem. 1998, 41, 1371-1381). HIV-1 NC was assayed for its binding to the consensus sequence single-stranded 5'-TGTGTGTG. […] High salt was included to increase the stringency of binding and inhibitor screen. Reducing agents and zinc were present to stabilize the nucleocapsid zinc-finger protein.
NCGC Assay Protocol Summary: Buffer. Hepes pH 7.5, 250mM NaCl, 1uM ZnCl2. 0.004% polyethylene glycol 20000. TCEP (100 uM) and 2-Mercaptoethanol (5 mM), added fresh the day of the experiment. Reagents/Controls. 10 nM TG4xF only in columns 3 and 4 as negative control. 10 nM TG4xF/100 nM HIV-1 NC in columns 1, 2, 5-48. Titration of control compound NSC-13778 (from 20 mM, then 1:2) pin-transferred to column 2. Assay Steps. Two uL of reagents were dispensed to 1536-well Kalypsys black plates. The plates were centrifuged for 1 min at 1000 rpm. Compounds and controls (20 nL) were transferred via Kalypsys PinTool. The plates were incubated for 1 hr at room temperature, and then read on ViewLux (Perkin-Elmer). High-throughput CCD imager using fluorescein polarization filter set and 45 seconds exposure time.
Potency is read from the fitted curve at half-maximal effect.

Row | SMILES | Potency
1 | Cc1noc(C)c1C(=O)N1CCC2(CCN(C(=O)NC(C)C)CC2)CC1 | > 20 µM (inactive)
2 | COCCNc1ncnc2ccc(-c3ccc(C(=O)N(C)C)cc3)cc12 | > 20 µM (inactive)
3 | COc1cccc(-c2nccc(NCc3cnc(C)cn3)n2)c1 | > 20 µM (inactive)
4 | COCCn1c(=O)c(-c2ccc(OC)cc2)nc2cnc(Nc3ccccc3)nc21 | > 20 µM (inactive)
5 | COCC(=O)N1CCC2(CC1)CN(c1ccccn1)C2 | > 20 µM (inactive)
6 | COc1ccc(-c2nc3cnc(N4CCNCC4)nc3n(Cc3cccc(OC)c3)c2=O)cc1 | > 20 µM (inactive)
7 | Cn1c(=O)c(-c2ccc(F)cc2)nc2cnc(Oc3ccccc3)nc21 | > 20 µM (inactive)
8 | c1cc(NC2CC2)nc(-c2ccoc2)n1 | > 20 µM (inactive)
9 | COc1ccccc1CN1CCCC2(CCN(C(=O)Oc3ccccc3)CC2)C1 | > 20 µM (inactive)
10 | O=S(=O)(c1ccccc1)N1CCC2(CC1)CN(c1ccccc1)C2 | > 20 µM (inactive)
11 | COc1ccc(C(=O)N2CCC3(CCN(Cc4ccccc4)CC3)CC2)cc1 | > 20 µM (inactive)
12 | CCNc1ncc2nc(-c3cccc(C#N)c3)c(=O)n(CCC#N)c2n1 | > 4 µM (inactive)
13 | O=C(c1ccco1)N1CCC[C@@]2(CCN(c3cccc(-c4ccccc4)c3)C2)C1 | > 20 µM (inactive)
14 | COc1ccccc1-c1ccc2ncnc(N(C)C)c2c1 | > 20 µM (inactive)
15 | COc1ccc(-c2nc3cnc(N4CCN(C)CC4)nc3n(C3CC3)c2=O)cc1 | > 20 µM (inactive)
16 | Cc1noc(C)c1C(=O)N1CCC[C@@]2(CCN(c3cccc(-c4ccccc4)c3)C2)C1 | > 20 µM (inactive)
17 | Cn1c(=O)c(-c2ccc(Cl)cc2)nc2cncnc21 | > 20 µM (inactive)
18 | COc1cccc(-c2nc(NCCNC(C)=O)c3ccccc3n2)c1 | > 20 µM (inactive)
19 | COc1ccc(NC(=O)N2CC[C@@]3(CCCN(C(=O)c4cccc(F)c4)C3)C2)cc1 | > 20 µM (inactive)
20 | COCCn1c(=O)c(-c2cccc(C#N)c2)nc2cnc(N3CCNCC3)nc21 | > 20 µM (inactive)

Row | SMILES | Potency
21 | COC(=O)N1CCC2(CC1)CCN(c1ncccn1)CC2 | > 20 µM (inactive)
22 | Cc1nc2cnc(N3CCN(C)CC3)nc2n(Cc2ccc(F)cc2)c1=O | > 20 µM (inactive)
23 | COc1cccc(-c2cncnc2-n2ccnc2)c1 | > 20 µM (inactive)
24 | COCCn1c(=O)c(-c2ccc(F)cc2)nc2cncnc21 | > 20 µM (inactive)
25 | COc1ccc(-n2c(=O)c(C)nc3cnc(Oc4cccc(Cl)c4)nc32)cc1 | > 20 µM (inactive)
26 | N#Cc1cccc(-c2cc(NCc3ccccc3)ncn2)c1 | > 20 µM (inactive)
27 | COc1ccccc1CCn1c(=O)c(-c2ccc(F)cc2)nc2cncnc21 | > 20 µM (inactive)
28 | COc1ccccc1-c1cc(N(C)Cc2ccco2)ncn1 | > 20 µM (inactive)
29 | CNc1ncnc2ccc(-c3cccc(NS(C)(=O)=O)c3)cc12 | > 20 µM (inactive)
30 | COCCNc1ncnc2ccc(-c3cccc(NS(C)(=O)=O)c3)cc12 | > 20 µM (inactive)
31 | COc1ccc(-n2c(=O)c(-c3ccc(F)cc3)nc3cnc(N4CCOCC4)nc32)cc1 | > 20 µM (inactive)
32 | CNc1nc(-c2ccccc2Cl)nc2ccccc12 | > 20 µM (inactive)
33 | COc1ccc(-n2c(=O)cnc3cnc(N4CCNCC4)nc32)cc1 | > 20 µM (inactive)
34 | COCCNc1cc(-c2ccccc2C(F)(F)F)ncn1 | > 20 µM (inactive)
35 | O=C(c1cccc(F)c1)N1CCC[C@@]2(CCN(Cc3nccs3)C2)C1 | > 20 µM (inactive)
36 | O=C(c1cccc(F)c1)N1CCC2(CC1)CN(c1ccccc1)C2 | > 20 µM (inactive)
37 | COCCNc1nc(-c2ccoc2)nc2ccccc12 | > 20 µM (inactive)
38 | CN(Cc1ccco1)c1ncnc2ccc(-c3cccnc3)cc12 | > 20 µM (inactive)
39 | COCC(=O)N1CCC2(CC1)CCN(C(c1ccccc1)c1ccccc1)CC2 | > 20 µM (inactive)
40 | N#CCCn1c(=O)c(-c2ccc(Cl)cc2)nc2cnc(N3CCNCC3)nc21 | > 20 µM (inactive)
